High-throughput results: PubChem, National Center for Advancing Translational Sciences (NCATS)
Compounds with a hit are over-represented: about 0.51% of the library has one in this group of screens.
PINK1 expr mod: A Quantitative High throughput Screen to Identify Chemical Modulators of PINK1 Expression; PINK1 immunofluorescence, high-content cytometry, 24 h; AID 624263, 2012; 410,000 compounds, 0.2% hits; Potency, µM (top dose mostly 76.6 µM), without a hit: at the highest dose activation (PINK1 increase), hits mostly activators; active = well fitted activation curve with a large enough effect; inconclusive = small, poorly fitted or top-dose-only effect; cell line not stated here; also: % of control where 0% means no effect; nearly all actives have a fitted effect of over 65% in size
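Stable cell line, 250 cells/well, 12 h attachment; compounds pinned at 5 concentrations, 24 h; CCCP control. Fixed with nuclear dye, primary antibodies 12 h at 10 degrees C, secondary plus cell stain; laser-scanning cytometer read.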
Epigenetic reg: Quantitative High-Throughput Screen for Regulators of Epigenetic Control. murine LDR cells, GFP reporter derepression, 30 h. 280,000 compounds, 0.2% hits. Potency, µM (doses to about 53.9 µM), for inactives: top-dose GFP activation, usual class: activators. AID 1865, 2009; also: % of control where 0% means no effect; nearly all actives have a fitted effect of over 60% in size
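In this reporter-derepression format, murine cells bearing a silenced integrated CMV-GFP locus incubate with test compound (30 h, 37 C), then are washed and imaged; fluorescent objects of 20–120 um count as induced cells.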
Vif-APOBEC3G blk: qHTS for Inhibitors of Vif-A3G Interactions: qHTS. DNA dC->dU-editing enzyme APOBEC-3G (Homo sapiens), Q9HC16. HeLa A3G-eYFP + Vif (tagged APOBEC3G with the HIV-1 protein that degrades it), YFP fluorescence, overnight. Potency, µM (titrated, usually from 46.1 µM), inactives show at the top dose activity, negative = active, most hits filed as inhibitors. 410,000 compounds, 0.076% hits; also: % is scaled to controls: 0 for no effect and ±100 for the full control effect; nearly all actives have a fitted effect of over 60% in size
Target sequence (Q9HC16 whole entry, looked up): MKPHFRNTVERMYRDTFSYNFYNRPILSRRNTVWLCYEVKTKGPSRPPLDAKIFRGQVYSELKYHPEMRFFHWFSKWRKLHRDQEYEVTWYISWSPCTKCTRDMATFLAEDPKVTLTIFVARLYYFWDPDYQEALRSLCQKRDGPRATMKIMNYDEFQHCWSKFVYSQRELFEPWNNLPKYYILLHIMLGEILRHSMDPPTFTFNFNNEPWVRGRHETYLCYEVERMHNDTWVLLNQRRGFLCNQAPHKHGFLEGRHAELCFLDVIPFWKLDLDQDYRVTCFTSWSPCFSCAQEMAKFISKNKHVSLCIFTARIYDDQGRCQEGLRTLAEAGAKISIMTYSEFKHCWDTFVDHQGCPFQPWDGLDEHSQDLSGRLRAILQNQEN
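HeLa cells stably expressing Vif and C-terminally eYFP-tagged A3G, seeded overnight at 37 deg C, then exposed to compound by pintool overnight at 37 deg C. Rise in yellow fluorescence (Ex 488/Em 500-530, Acumen) marks blocked Vif-driven A3G degradation.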
Vif-A3F inh: qHTS for Inhibitors of Vif-A3F Interactions: qHTS | Potency, µM (titrated, usually from 46.1 µM), for inactives: at the highest dose activity, negative = active | AID 602313, 2012 | HeLa A3F-eYFP + Vif (tagged APOBEC3F with the HIV-1 protein that degrades it), YFP fluorescence increase | 390,000 compounds, 0.2% hits; also: % of control where 0% means no effect; nearly all actives have a fitted effect of over 65% in size
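HeLa cells stably expressing Vif plus C-terminally eYFP-tagged A3F were seeded, incubated overnight at 37 deg C, dosed with compound, incubated overnight again at 37 deg C. Yellow fluorescence (Ex 488/Em 500-530) reported blocked Vif-mediated A3F-eYFP degradation.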
The depositor's hits bear a star; [ ] = dose if it differs, or a comment. Unless noted, calls follow the shape of the dose curve; as a rule, active = well fitted curve in the direction sought with a large enough effect; inconclusive = small, poorly fitted or top-dose-only effect, or another doubt; inactive = no such curve, though single readings can be large; an effect the other way counts as inactive or inconclusive. Potency is read from the fitted curve at half-maximal effect.

For COc1ccc(C2=CC(c3ccc(N(C)C)cc3)n3nnnc3N2)cc1 (stereo unspecified) the results were PINK1 expr mod -0.7%, Epigenetic reg 2.2%, Vif-APOBEC3G blk inconclusive and Vif-A3F inh 11.2µM*.
Cc1ccc(-c2nnn(CC(=O)N(c3ccc(F)cc3)C(C(=O)NC(C)(C)C)c3ccco3)n2)o1 (stereo unspecified) was read as PINK1 expr mod 6.5%, Epigenetic reg 0.0%, Vif-APOBEC3G blk -10.2% and Vif-A3F inh -0.6%.
Screening CCCCOc1ccc(C2C3CN(C(=O)OCC)CC=C3C(C#N)=C(N)C2(C#N)C#N)cc1OC (stereo unspecified) returned PINK1 expr mod 20.1%[38.3 µM], Epigenetic reg -0.8%, Vif-APOBEC3G blk -12.0% and Vif-A3F inh -16.7%.
CCOC(=O)c1c(-c2ccccc2)csc1/N=C/C1C(=O)CCCC1=O was read as PINK1 expr mod inconclusive, Epigenetic reg 5.8%, Vif-APOBEC3G blk -17.0% and Vif-A3F inh -9.7%.
For Nc1c(C(=O)O)sc2nc3c(cc12)CCCC3 the results were PINK1 expr mod 2.2%, Epigenetic reg -1.0%, Vif-APOBEC3G blk 2.9% and Vif-A3F inh 1.5%.
`CCCCNC(=O)c1sc2ncnc(NCC3CCCO3)c2c1C` (stereo unspecified) gave PINK1 expr mod -0.3%.
Screening CCc1ccc(Nc2nnc(-c3cc4cc(OC)ccc4oc3=O)s2)cc1 returned PINK1 expr mod 1.8%, Epigenetic reg 15.8µM*, Vif-APOBEC3G blk 2.2% and Vif-A3F inh 0.3%.
O=S(=O)(Nc1nc2n(n1)C(c1ccccc1)C=C(c1ccc(Cl)cc1)N2)c1ccccc1 (stereo unspecified) was read as PINK1 expr mod 0.3%, Epigenetic reg -2.1%, Vif-APOBEC3G blk inconclusive and Vif-A3F inh 22.4µM*.
`Cc1ccccc1NCc1ccc(O)c2ncccc12` gave PINK1 expr mod 11.2µM*, Epigenetic reg inconclusive, Vif-APOBEC3G blk -0.1% and Vif-A3F inh -11.7%.
Screening CCN(CC)c1ccc2cc(-c3nc(-c4ccccc4F)no3)c(=O)oc2c1 returned PINK1 expr mod 2.5%, Epigenetic reg 12.6µM*, Vif-APOBEC3G blk -25.5% and Vif-A3F inh inconclusive.
For CC(C)(C)n1ncc2c(=O)n(Cc3cccc(C(F)(F)F)c3)cnc21 the results were Vif-APOBEC3G blk 0.0%.
`N#C/C(=C\c1sc(N2CCOCC2)nc1-c1ccccc1)C(=O)Nc1cccc2ccccc12` gave Epigenetic reg 12.6µM*.
COc1ccnc(CSC(N)=Nc2ccccc2OC)c1 was read as PINK1 expr mod -1.5%, Epigenetic reg 3.55µM*, Vif-APOBEC3G blk 3.6% and Vif-A3F inh 6.8%.
For Cc1ccc(O)c(NC(=O)c2cccc(S(=O)(=O)N3CCCCC3)c2)c1 the results were PINK1 expr mod -2.5%, Epigenetic reg 1.1%, Vif-APOBEC3G blk -0.6% and Vif-A3F inh -9.5%.
Cc1nc2ccccc2nc1CN1CCOc2ccc(C(C)(O)COc3ccccc3)cc2C1 (stereo unspecified) was read as PINK1 expr mod 1.7%.
CCn1c(-c2cccc(OC)c2)nc2cc(NC(C)=O)cc(C(=O)N3CCCC(C(C)=O)C3)c21 (stereo unspecified) was read as PINK1 expr mod 0.1%.
Screening CN1CCN(c2cc(-c3ccc4ccccc4c3)nc3ccnn23)CC1 returned PINK1 expr mod 44.7µM* and Vif-APOBEC3G blk 2.0%.
For COc1cccc(CN2C(=O)NC(C)(C3CCN(Cc4cnn(C)c4C)CC3)C2=O)c1OC (stereo unspecified) the results were PINK1 expr mod 0.6%.
`Cc1nc(C)n(CC(=O)NCC2Cc3cc(-c4ccsc4)cc(Cl)c3O2)n1` (stereo unspecified) gave PINK1 expr mod 1.1%.
`Clc1ccc(-n2cccc2CN2CCOc3ccc(CN4CCOCC4)cc3C2)nc1` gave PINK1 expr mod 0.2%.
Cc1cc(C)n(-c2cccc(C(=O)NCC3Cc4cccc(-c5cccnc5)c4O3)c2)n1 (stereo unspecified) was read as PINK1 expr mod 1.0%.
OC1(c2cccnc2)CCN(Cc2ccc3c(c2)CN(Cc2cc4ccccc4s2)CCO3)CC1 was read as PINK1 expr mod -0.6%.
Screening Cc1noc(C)c1CC(=O)N1CCOc2c(cc(-c3nc4ccccc4s3)cc2OC2CCOC2)C1 (stereo unspecified) returned PINK1 expr mod 0.1%.
`O=C1/C(=C\c2ccc(O)cc2)SC(=S)N1Cc1ccccc1` gave PINK1 expr mod 22.5%, Vif-APOBEC3G blk -17.8% and Vif-A3F inh 11.2µM*.
Screening CCN(CC)c1ccc(/C=C(\C#N)c2ccccn2)cc1 returned PINK1 expr mod 1.8%, Epigenetic reg 17.8µM*, Vif-APOBEC3G blk 10µM* and Vif-A3F inh inconclusive.
`COc1ccc(-c2ccc(C(=O)N3CCc4c(cnc(C)c4CNS(=O)(=O)N(C)C)C3)o2)cc1` gave PINK1 expr mod -0.5%.
For Cc1cc(C)n(CC(O)COCc2ccccc2)n1 (stereo unspecified) the results were PINK1 expr mod 0.4%, Epigenetic reg 10µM*, Vif-APOBEC3G blk 1.8% and Vif-A3F inh 2.5%.
For COc1cccc(C2=CC(c3ccc(N(C)C)cc3)n3nnnc3N2)c1 (stereo unspecified) the results were PINK1 expr mod 7.8%, Epigenetic reg 0.0%, Vif-APOBEC3G blk inconclusive and Vif-A3F inh 31.6µM*.
C=C1C(=O)CC2=C1[C@](Cc1ccc(F)cc1)(C(=O)OC)N(C(=O)c1ccccc1)C2 was read as PINK1 expr mod 6.8%.
For COc1ccc(NC(=O)c2cc(C)on2)cc1OC the results were PINK1 expr mod 12.6µM*, Epigenetic reg 0.0%, Vif-APOBEC3G blk 1.2% and Vif-A3F inh -3.2%.
Screening CNC(=O)N(O)C1N(/N=C/c2ccc(N(C)C)cc2)C(=S)SC1(C)C (stereo unspecified) returned PINK1 expr mod 0.2%, Vif-APOBEC3G blk -6.1% and Vif-A3F inh 6.8%.
Fc1ccc(CN2CCN(C(c3ccccc3)c3ccccc3)CC2)cc1 was read as PINK1 expr mod 39.8µM*, Vif-APOBEC3G blk -0.1% and Vif-A3F inh 0.5%.
Screening N#C/C(=C(/O)c1cccc(F)c1)c1nc2ccccc2s1 returned PINK1 expr mod 39.8µM*, Epigenetic reg -1.6%, Vif-APOBEC3G blk 0.4% and Vif-A3F inh 4.0%.
For N#C/C(=C/c1ccc(N2CCOCC2)o1)c1ccc(Br)cc1 the results were PINK1 expr mod inconclusive, Epigenetic reg 3.98µM* and Vif-APOBEC3G blk inconclusive.
